Nrf2 block = Nrf2 qHTS screen for inhibitors | A549 ARE-Fluc reporter, luciferase luminescence, 18-24 h | Potency, µM (doses to about 46 µM), inactives show at the top dose activity change, negative = inhibition, actives largely listed as inhibitors | 360,000 compounds, 2.1% hits | AID 504444, 2011; further: on the % scale 0 is the no-effect control and ±100 the full control effect; nearly all actives have a fitted effect of over 60% in size
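Nrf2 activity is the BugLite luminescence, read 15 min after reagent at room temperature, following CellTiter-Fluor cytotoxicity readout (30 min, 37C). Compound titrations were applied for 18-24 h to 5000 A549 ARE_Fluc cells/well in 5% FBS OPTI-MEM.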
Nrf2 ARE act = qHTS of Nrf2 Activators. AREc32 ARE-luciferase reporter (MCF7-derived line), luminescence, 24 h. Potency, µM (titrated, usually from 46.1 µM), for inactives: top-dose activation, usual class: activators. 410,000 compounds, 0.31% hits. AID 624171, 2012; further: % of control where 0% means no effect; nearly all actives have a fitted effect of over 65% in size
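For detection, Steady-Glo was added and plates sat 30 min at RT; before that, AREc32_Fluc cells grown overnight in OPTI-MEM/5% FBS had been treated with 23 nL compound for 24 hr at 37 deg C.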
A549 viability = Nrf2 qHTS screen for inhibitors: counterscreen for cytotoxicity. A549 ARE-Fluc cells, CellTiter-Fluor viability, 18-24 h. Potency, µM (highest dose often 46 µM), for the others: at the top dose activity change, negative = cytotoxicity, hits mostly inhibitors. 390,000 compounds, 0.16% hits. AID 504648, 2011; further: on the % scale 0 is the no-effect control and ±100 the full control effect
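Cytotoxicity counterscreen: CellTiter-Fluor fluorescence was measured in A549 ARE_Fluc cells after 18-24 h of compound exposure in a concentration series. The subsequent BugLite luminescent read reports ARE-luciferase activity.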
Pin1 inh = qHTS Assay to Find Inhibitors of Pin1; Peptidyl-prolyl cis-trans isomerase NIMA-interacting 1 (Homo sapiens), Q13526; Pin1 FP peptide displacement, HiFluor488, 10 min; Potency, µM (series often up to 115 µM), inactives show top-dose activity, negative = inhibition, actives largely listed as inhibitors; 390,000 compounds, 0.009% hits; AID 504891, 2011; active means well fitted inhibition curve with a large enough effect in the polarisation, with a control signal flat, not every such curve was filed as active; inconclusive means small, poorly fitted or top-dose-only effect, or effect the other way, or a change in a side signal; inactive means no such curve, though single readings can be large or run the other way; the % refers to the polarisation; further: on the % scale 0 is the no-effect control and ±100 the full control effect
Target sequence (Q13526 whole entry, looked up): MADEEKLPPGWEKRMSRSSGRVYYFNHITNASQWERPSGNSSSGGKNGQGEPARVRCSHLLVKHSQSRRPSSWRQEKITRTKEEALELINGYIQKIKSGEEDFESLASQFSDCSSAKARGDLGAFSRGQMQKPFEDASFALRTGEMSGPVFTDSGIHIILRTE
Starred values were filed as active, the others as inactive; ? = inconclusive; . = no result given; [ ] = remark or other dose. The list is not random: actives were taken first. Their share in the collection is about 2.2%. Unless noted, the call rests on the fitted dose curve; in most records, active means well fitted curve in the direction sought with a large enough effect; inconclusive means small, poorly fitted or top-dose-only effect, or another doubt; inactive means no such curve, though single readings can be large; an effect the other way counts as inactive or inconclusive. Potency means the concentration at half of the fitted maximal effect.

SMILES	Nrf2 block	Nrf2 ARE act	A549 viability	Pin1 inh
CCCCCN(C(=O)CCC(=O)OCc1ccc(C(C)(C)C)cc1)c1c(N)n(CCCC)c(=O)[nH]c1=O	13µM*	3%	-12%	0%
CN(C)c1nc(SCCOC(=O)c2ccccc2)nc(N(C)C)n1	2%	0%	1%	-3%
Cn1nc(C(F)(F)F)c2cc(C(=O)Nc3ccc(F)cc3)sc21	?	0%	?	-3%
c1ccc(OCCCCn2cnc3ccccc32)cc1	23µM*	0%	-17%	-8%
Cc1nn(Cc2c(F)c(F)c(F)c(F)c2F)c(C)c1NC(=O)c1ccc(COc2ccc(Cl)cc2Cl)o1	16µM*	0%	-9%	1%
Cc1nc(N2CCN(c3ccccn3)CC2)c2c(C)c(C(=O)N3CCN(c4ccc(F)cc4)CC3)sc2n1	18µM*	3%	-10%	1%
CC(C)(C)OC(=O)CNC(=O)c1[nH]cnc1C(=O)NCCCCCN	-5%	0%	1%	-6%
CNC(=O)/C(C#N)=C/c1c(N(Cc2ccccc2)Cc2ccccc2)nc2c(C)cccn2c1=O	26µM*	4%	?	46%
Cc1ccc(-c2noc(CSc3nnc(C)n3-c3ccc(C)cc3)n2)cc1	?	2%	3%	-13%
COc1ccc(-c2csc3nc(C)nc(N4CCCCC4)c23)cc1OC	-20%	16µM*	-1%	3%
Cc1[nH]n(-c2ccccc2)c(=O)c1/C=N\NC(=O)C1COc2ccccc2O1 (stereo not given)	16µM*	0%	-14%	-9%
O=C(CSc1n[nH]c(=O)n1C1CC1)Nc1ccccc1	-3%	-1%	2%	3%
Cc1nc(C)c(-c2ccc(SCC(=O)Nc3ccccc3F)nn2)s1	.	4%	-1%	4%
CCn1c2ccccc2c2c3ncc4cccn4c3ccc21	?	13µM*	13%	?
COc1cccc(NS(=O)(=O)c2ccc3[nH]cc(C(=O)NCCC(C)C)c(=O)c3c2)c1	16µM*	3%	-15%	1%
COCCNC(=O)c1ccc2c(=O)n(CCc3ccccc3)c(SCC(=O)CC(=O)OC)nc2c1	17%	4%	13%	29%
CCCc1nc2ccccc2c(=O)n1NC(=O)c1c(O)c2ccccc2n(C)c1=O	18µM*	0%	-22%	-2%
CCOc1ccc(NC(=O)CN2CCCC2c2cccs2)cc1S(=O)(=O)N1CCCCC1 (stereo not given)	?	8%	-5%	43%
COc1cc(F)c(S(=O)(=O)N2CCCN(S(=O)(=O)c3ccc4c(c3)OCCO4)CC2)c(F)c1	?	.	-18%	18%
CC(=O)Nc1ccc(S(=O)(=O)N2CC3(C)CC2CC(C)(C)C3)cc1 (stereo not given)	0%	1%	-6%	-9%
CCC(=O)NC(c1ccc([N+](=O)[O-])cc1)c1c(O)ccc2ccccc12 (stereo not given)	16µM*	0%	?	3%
CCC1CCCCN1S(=O)(=O)c1ccc(C(=O)Nc2nnc(C3CC3)o2)cc1 (stereo not given)	?	-1%	-4%	2%
COc1ccc(NC(=O)CSCC(=O)N2c3ccccc3CCc3ccccc32)cc1	-19%	3%	16%	23%
Cc1ccc2nc(N3C(=O)C(O)=C(C(=O)c4ccco4)C3c3cccs3)sc2c1 (stereo not given)	?	?	15µM*	?
Cc1noc(C)c1-c1cccc(-c2nn3c(=O)cc(N4CCNCC4)nc3s2)c1	-3%	.	1%	?
SMILES	Nrf2 block	Nrf2 ARE act	A549 viability	Pin1 inh
COc1ccccc1N1CCN(C(=O)c2sc3nc(C)nc(N4CCN(c5ccccn5)CC4)c3c2C)CC1	15µM*	2%	-23%	9%
Cc1ccc(NC(=O)CCCCCN2C(=O)[C@@H]3Cc4ccccc4CN3C2=O)c(Cl)c1	23µM*	0%	-21%	1%
Cc1cc(=O)n(C(C)C(=O)N2CCCc3ccccc32)c2c1c(C)nn2-c1ccccc1 (stereo not given)	18µM*	3%	?	?
COC(=O)c1cc(NC(=O)c2oc(=O)c3ccccc3c2-c2ccccc2)cc(C(=O)OC)c1	1%	-1%	-6%	17%
COC(=O)c1ccc2nc(NC(=O)C3CCCCC3)sc2c1	?	2%	1%	2%
Cc1ccc(CNC(=O)c2c(C)oc3nc(C)nc(N4CCOCC4)c23)cc1	20%	0%	-13%	-5%
Cc1cc(C(=O)CSc2nc3ccc(Cl)cc3[nH]2)c(C)n1C	-7%	1%	-10%	11%
C=CC[C@H](CC(=O)N(CCO)Cc1ccccc1)C(=O)N[C@@H](COC(=O)[C@@H](CC=C)CC(=O)OC(C)(C)C)Cc1c[nH]c2ccccc12	21µM*	-5%	?	0%
CNC(=S)N1CCN(S(=O)(=O)c2ccc3ccccc3c2)CC1	23µM*	2%	2%	-2%
O=C(NC(Cc1c[nH]c2ccccc12)C(=O)Nc1ccc(OC(F)(F)F)cc1)c1cccs1 (stereo not given)	?	-1%	23µM*	?
COc1ccccc1NC(=O)C(C)OC(=O)/C=C/c1ccc2ccccc2n1 (stereo not given)	2%	18µM*	2%	-2%
Cc1ccccc1C(=O)N1CCN(c2ccc(NC(=O)c3ccc4c(c3)OCCO4)cc2)CC1	21µM*	0%	-4%	-1%
Cc1ccc(NS(=O)(=O)c2ccc(C(=O)N3CCN(S(=O)(=O)c4ccccc4)CC3)cc2)cc1	21µM*	1%	-25%	34%
COC(=O)C(NS(=O)(=O)CCl)C(C)C (stereo not given)	14%	.	-1%	-6%
N#Cc1cccc(NC(=O)CSc2ccc3c4c(cccc24)C(=O)c2ccccc2-3)c1	?	?	26µM*	?
Cc1ccc(C2C3CSCC=C3C(C#N)=C(N)C2(C#N)C#N)cc1 (stereo not given)	15µM*	?	?	?
CCn1c(=O)c(C(=O)NNS(=O)(=O)c2ccc(C)cc2)c(O)c2ccccc21	15µM*	3%	-28%	-3%
CCCCN(CCCN)c1ccc(Br)cn1	3%	.	4%	1%
Cc1[nH]n2c(=O)cc(C(C)C)nc2c1-c1ccccc1	?	0%	-12%	-2%
COc1cc(OC)cc(C2=Nn3c(nnc3-c3cccc(OC)c3)SC2)c1	-30%	.	-4%	36%
COc1ccc(NC(=O)CSc2ccc3ccccc3c2)cc1S(=O)(=O)N1CCCCC1	7.3µM*	3%	-13%	25%
COc1ccc(/C=C2\CCC(C3CCCC3)C2=O)cc1Cn1cccn1 (stereo not given)	?	0%	6%	-4%
CSCCOC(=O)COc1ccc(/C=N/NC(=O)c2nn(C)cc2Cl)cc1	13%	0%	0%	2%
COc1ccc(-c2nc(Cn3c(SCc4ccccc4F)nc4cccnc43)c(C)o2)cc1	?	-1%	-25%	30%
O=C(O)c1ccc(N/N=C/C=C/c2ccc([N+](=O)[O-])o2)cc1	?	14µM*	?	93%
Cc1ccc2nsnc2c1S(=O)(=O)Nc1cccc2cccnc12	8.2µM*	.	?	4%
CC1Cc2cc(S(=O)(=O)CCC(=O)Nc3ccc(Cl)cc3F)ccc2N1C(=O)C1CC1 (stereo not given)	13µM*	1%	1%	-1%

Screening results deposited in PubChem BioAssay by National Center for Advancing Translational Sciences (NCATS).
